Measurements as given in PubChem BioAssay (NCATS).
Several values for one entry are separate records, joined by “and”; a condition that tells them apart may be missing. Equal entries are not always repeated. Inconclusive results are not listed. More than one record can exist for a structure, and the calls need not agree. Activity calls are given as the source filed them. Calls follow the shape of the dose curve; as a rule, active = well fitted curve in the direction sought with a large enough effect; inconclusive = small, poorly fitted or top-dose-only effect, or another doubt; inactive = no such curve, though single readings can be large; an effect the other way counts as inactive or inconclusive.

Key:
[1] = Viability qHTS for spleen associated tyrosine kinase inhibitor (SYKi) naive MV4-11 cells (AID 1963823); also: nearly all actives have a fitted effect of over 40% in size
How it was run: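 Compounds were dispensed acoustically onto plates, MV4-11 cells (SYKi-naive) added at 500 per well, and plates incubated 72 hr at 37 C. CellTiter-Glo was added and luminescence measured after 10 min.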

[2] = Viability qHTS for spleen associated tyrosine kinase inhibitor (SYKi) drug resistant MV4-11 cells (AID 1963824); also: nearly all actives have a fitted effect of over 35% in size
How it was run: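 SYK-inhibitor-resistant MV4-11 AML cells were seeded at 500 per well onto compound and cultured 72 hours (37 °C, 5% CO2). CellTiter-Glo was then added, and after 10 min at room temperature, luminescence gave viability.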

[3] = Cellular viability qHTS for adrenocortical cancer (ACC) cell line SW-13 (AID 1963989); conditions: SW-13 ACC cells viability, CellTiter-Glo, 48 h; activity (max response): stronger effect = lower value; also: nearly all actives have a fitted effect of over 65% in size;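 as to activity (max response): cells grown in serum-free medium with ITS supplement; % is scaled to controls: 0 for no effect and ±100 for the full control effect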
How it was run: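 Luminescent ATP read-out (CellTiter-Glo, 20 min at room temperature) measured metabolically competent SW-13 cells after 48 h compound treatment. Final concentrations spanned up to 46 uM; bortezomib served as positive control.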

[4] = Cellular viability qHTS for adrenocortical cancer (ACC) cell line NCI-H295R (AID 1963990); also: nearly all actives have a fitted effect of over 60% in size;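 as to activity change, negative = viability loss: 0% = DMSO only wells and -100% = full killing with cytotoxic reference compound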
How it was run: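 IC50 and maximal efficacy derive from four-parameter logistic modelling of titration curves, with reads scaled between DMSO-only wells (0%) and doxorubicin hydrochloride (100% inhibition). Compounds spanned up to 46 uM over 48 h.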
Potency is read from the fitted curve at half-maximal effect.

Structure (SMILES) | Potency [1] | Potency [2] | Potency [3] | Potency [4] | activity (max response) [3] | viability (% of control) [1] | viability, % of control [2] | activity change, negative = viability loss [4]
CNC(=O)c1ccccc1Nc1nc(Nc2ccc3c(c2OC)CCC[C@@H](N2CCN(CCO)CC2)C3)ncc1Cl | 366 nM (active) | 580 nM (active) | 15800 nM (active) | 2820 nM (active) | – | – | – | –
CN[C@@H]1[C@@H](O)[C@@H](O[C@@H]2[C@H](O)[C@H](O[C@H]3OC(CN)=CC[C@H]3N)[C@@H](N)C[C@H]2N)OCC1(C)O (stereo partly specified) | inactive | inactive | – | inactive | 5.55% (inactive) | – | – | –
O=[N+]([O-])c1ccc(-c2nc(-c3ccc(F)cc3)c(-c3ccncc3)[nH]2)cc1 | 14.8 µM (active) and 5.17 µM (active) | inactive and 9.34 µM (active) and 2.06 µM (active) | – | inactive | -1.63% (inactive) | – | – | –
CO[C@@H]1[C@@H](OC)[C@H](C)[C@@](O)(CC(=O)O)O[C@H]1[C@H](C)[C@H]1O[C@@]2(CC[C@@](C)([C@H]3CC[C@@](C)([C@@H]4O[C@@H]([C@H]5O[C@](C)(O)[C@H](C)C[C@@H]5C)C[C@@H]4OC4C[C@H](OC)[C@@H](OC)[C@H](C)O4)O3)O2)C[C@H](O)[C@H]1C (stereo partly specified) | 376 nM (active) | 596 nM (active) | 1460 nM (active) | 1160 nM (active) | – | – | – | –
C[C@H](CN(C)C)Oc1nc(Nc2cc3cccc(Cl)c3cn2)cnc1C#N | 259 nM (active) and 934 nM (active) | 411 nM (active) and 934 nM (active) | – | 2240 nM (active) | -6.08% (inactive) | – | – | –
CC[C@@H]1[C@H](F)C(=O)N[C@@H]1COc1nccc2cc(C(N)=O)c(OC)cc12 | 11800 nM (active) | 14800 nM (active) | – | inactive | -21.5% (inactive) | – | – | –
CN1CCN(C(=O)c2ccc(-c3ccc4c(C=O)c(O)ccc4c3)s2)CC1 | 16600 nM (active) | 14800 nM (active) | – | inactive | 9.42% (inactive) | – | – | –
CC(C)Oc1ccc(C(=O)N[C@H](CNC(=O)CN(C)C)Cc2ccc(-c3cn4cccc([C@H](C)O)c4n3)cc2)cc1Cl | 26.3 nM (active) | 29.5 nM (active) | 31.6 nM (active) | 316 nM (active) | – | – | – | –
CC(=O)Nc1ccc(C(=O)Nc2ccccc2N)cc1 | 5.63 µM (active) and 4.68 µM (active) | 3.55 µM (active) and 3.72 µM (active) | 11200 nM (active) | 6310 nM (active) | – | – | – | –
OC1(c2ccc(Cl)cc2)CCNCC1 | inactive | inactive | – | inactive | 11.1% (inactive) | – | – | –
COC(C)(C)CCn1nc(Nc2c(C)cccc2C)c2cnc(Nc3ccc(OCCN4CCCC4)c(F)c3)nc21 | 731 nM (active) and 742 nM (active) | 1.03 µM (active) and 1.66 µM (active) | 2820 nM (active) | 3980 nM (active) | – | – | – | –
CC1=C(C(=O)O)N2C(=O)[C@@H](NC(=O)[C@H](N)c3ccc(O)cc3)[C@H]2SC1 | inactive | inactive | – | inactive | 8.09% (inactive) | – | – | –
NC(CSCC(=O)O)C(=O)O (stereo unspecified) | inactive | inactive | – | inactive | -12% (inactive) | – | – | –
C[C@@H](Oc1ccc2[nH]nc(/C=C/c3cnn(CCO)c3)c2c1)c1c(Cl)cncc1Cl | 23.5 nM (active) | 52.5 nM (active) | 3980 nM (active) | 5010 nM (active) | – | – | – | –
Nc1ccc(O)c([N+](=O)[O-])c1 | inactive | 61.1 nM (active) | – | inactive | 0.787% (inactive) | – | – | –
COc1ccc(-c2oc3ncnc(N)c3c2-c2ccc(NC(=O)Nc3cc(C(F)(F)F)ccc3F)cc2)cc1 | 41.1 nM (active) and 66.1 nM (active) | 103 nM (active) and 166 nM (active) | – | inactive | 0.756% (inactive) | – | – | –
O=C(O)CCC(=O)Nc1ccc(S(=O)(=O)Nc2nccs2)cc1 | inactive | inactive | – | inactive | -7.1% (inactive) | – | – | –
COc1cc2c(cc1OC)CN(CCc1ccc(-n3nnc(-c4cc(OC)c(OC)cc4NC(=O)c4cc(=O)c5ccccc5o4)n3)cc1)CC2 | – | – | – | – | -2.39% (inactive) | 79.1% [at 0.588 µM] (inactive) | 98% [at 0.588 µM] (inactive) | -5.76% [at 0.587 µM] (inactive)
Nc1ncnc2c1c(-c1cccc(OCc3ccccc3)c1)cn2C1CC(CN2CCCC2)C1 (stereo unspecified) | 517 nM (active) | 1300 nM (active) | 25100 nM (active) | 2240 nM (active) | – | – | – | –
